Results from PubChem BioAssay AID686970 (National Center for Advancing Translational Sciences (NCATS), 2013).
Out of some 360,000 compounds screened, about 6,000 (1.7%) were called active. Not shown: some 8% with an inconclusive outcome. The call rests on the fitted dose curve; in most records, active means well fitted cell-killing curve with a large enough effect; inconclusive means small, poorly fitted or top-dose-only effect, or effect the other way; inactive means flat fitted curve, though single readings scatter. Many of the other results were omitted from the sample, so actives are more common in it than they were.

assay: qHTS for induction of synthetic lethality in tumor cells producing 2HG: qHTS for the HT-1080-NT fibrosarcoma cell line; conditions: HT-1080-NT fibrosarcoma viability, CellTiter-Glo ATP luminescence, 48 h; series mostly up to 46.1 µM; activity, negative = less viability: at the top concentration; further: nearly all actives have a fitted effect of over 55% in size
Source text: Unbiased genomic sequencing for 22 glioma genomes found recurrent mutation of IDH1 on chromosome 2q33, a gene encoding the cytosolic isoform of IDH1 associated with the tricarboxylic acid cycle (TCA) that catalyzes the oxidative decarboxylation of isocitrate, yielding alpha-ketoglutarate and CO2 via NADP+ to NADPH conversion. Subsequent studies confirmed the recurrent IDH mutations in up to 70% of secondary gliomas and in 10% of AML cases. In addition, the somatic mutation of cancer-associated IDH1 is a point mutation resulting in various amino-acid substituents at Arginine132 (IDH1 R132), a key residue found in the enzyme's active site that when mutated, results in the loss-of-function in metabolizing isocitrate but confers a gain-of-function to produce the oncometabolite 2-hydroxyglutarate (2HG). This in effect defines IDH1 as an oncogene and provides an extraordinary opportunity to discover chemical probes against mutant IDH1 that may translate into much needed new therapies for glioma and AML patients.
This assay aims to perform a synthetic lethal screen for chemical probes specific for 2HG-producing tumor cells using matched paired cell lines (1) HT-1080-NT fibrosarcoma cell line that overproduces 2HG and (2) HT-1080-IDH1KD cell line which has IDH1 expression knocked-down. Desirable compounds are toxic to the NT fibrosarcoma cells but not to the IDH1KD cell line. The data in this AID corresponds to the results of the qHTS against the HT-1080-NT fibrosarcoma cell line.
[1] Dang L, Jin S, Su SM. IDH mutations in glioma and acute myeloid leukemia. Trends of Mol Med. 2010; 16(9): 387-97.
[2] Dang L et al. Cancer-associated IDH1 mutations produce 2-hydroxyglutarate. Nature. 2010; 465(7300):966.
NIH Molecular Libraries Probe Production Centers Network [MLPCN]
NIH Chemical Genomics Center [NCGC]
Assay Submitter (PI): Lenny Dang Ph.D., Agios Pharmaceuticals
Suspensions of trypsinized HT-1080-NT cells were dispensed into white, tissue culture-treated, solid 1536-well plates at 5uL/well (750 cells/well final concentration) in RPMI medium supplemented with 5% FBS. Plates were incubated at 37 degrees C for 2 hours, after which 23 nL of compounds or DMSO were delivered to each well using a pin tool. Plates were then incubated at 37 degrees C for an additional 48 hours. CellTiter-Glo viability reagent (Promega) was dispensed into wells (2.5uL/well) and incubated at room temperature for 10 minutes. The plates were measured on a PerkinElmer ViewLux plate reader for luminescent signal (clear filter, 1 sec exp). DMSO-treated control wells and media-only (no cells) control wells were used to normalize %Activity of identified toxic compounds; DMSO-treated wells corresponded to 0%Activity (100% viability), while media-only controls were used to normalize 100%Activity (0% viability).
Concentration-response curves were fitted to the signals arising from the resulting luminescence. The concentration-effect curves were then classified based on curve quality (r2), response magnitude and degree of measured activity, and compounds were subsequently categorized based on their curve class.
Potency means the concentration at half of the fitted maximal effect.

Compound	Potency	activity, negative = less viability
O=C(NC1CCCCC1)N1Cc2cc(N3CCCCC3)ccc2-n2nncc2C1	–	9.74% (inactive)
CC(=CCOc1ccc2ccc(=O)oc2c1)C1=CC(=O)C(C)(C)O1	–	-21.3% (inactive)
COC(=O)C1=C(c2ccc(OCc3ccccc3)cc2)C[C@@H]2CC[C@H]1N2C(=O)NCc1cccc(F)c1	–	-7.63% (inactive)
CCOC(=O)c1cccc(C2=C(CNC(=O)c3ccncc3)[C@H]3CC[C@@H](C2)N3Cc2ccccc2)c1	–	-2.39% (inactive)
Nc1ccc(Cc2ccc(N)c(Cl)c2)cc1Cl	–	-19% (inactive)
CCN1C(=O)NC(=O)C2(CCCC2)C1=O	–	2.59% (inactive)
S=C(NCCc1ccccc1)N1Cc2cc(N3CCOCC3)ccc2-n2nncc2C1	–	2.89% (inactive)
C[C@]12CCC3C(CC[C@H]4C[C@@H](O)CC[C@]34C)C1C[C@@H](O)[C@H]2O (stereo not given in full)	–	-0.126% (inactive)
CCOC(=O)C1=C(C)OC(N)=C(C(=O)OC)C12C(=O)Nc1ccc(Br)cc12 (stereo not given)	–	-1.5% (inactive)
COc1cc(Cn2c(N)c(C(=O)NCc3ccco3)c3nc4ccccc4nc32)cc(OC)c1OC	12.6 µM (active)	–
O=c1[nH]c2ccccc2n1C1CCN(C(c2ccccc2)c2nnnn2Cc2ccccc2)CC1 (stereo not given)	13 µM (active)	–
Cc1nc2ccccc2c(=O)n1-c1ccc(Cl)cc1Cl	–	-2.24% (inactive)
O=C1C2CCN(CC2)C1(CO)CO	–	1.59% (inactive)
CCOc1ccc(-c2cc(C)[n+](CCN(CC)CC)c(-c3ccc(OCC)cc3)c2)cc1	8.2 µM (active)	–
CSC1=NP(=S)(SC)N(C)c2nc3n(c21)CCC3 (stereo not given)	–	7.49% (inactive)
C[C@]12CC[C@H](O)C[C@H]1CC[C@@H]1C2CC[C@]2(C)[C@@H](C3=CC(=O)OC3)[C@@H](O)C[C@]12O (stereo not given in full)	5.8 µM (active)	–
CC(C)CN1Cc2cc(N3CCCCC3)ccc2-n2nncc2C1	–	-1.63% (inactive)
CN(C)CC1Oc2ccccc2OC1(O)c1ccccc1 (stereo not given)	8.2 µM (active)	–
CC(=O)c1c(O)n(C2CCCCCC2)c(=O)[nH]c1=O	–	-4.72% (inactive)
COC(=O)C1=C(c2ccc(Cl)c(C(F)(F)F)c2)C[C@@H]2CC[C@H]1N2C(=O)NC1CC1	–	-7.4% (inactive)
COc1cc(C2c3cc4c(cc3C(O)C3COC(=O)C23)OCO4)cc(OC)c1OC (stereo not given)	0.0058 µM (active)	–
CSCCC(c1nnnn1C(C)(C)C)N1CCC(n2c(=O)[nH]c3ccccc32)CC1 (stereo not given)	–	-18.1% (inactive)
C=Cn1ccnc1P(=S)(c1cc(N(CC)CC)ns1)c1nccn1C=C	–	-22% (inactive)
CC[C@H]1CC2CN3CCc4c([nH]c5ccccc45)C(C(=O)OC)(C2)C13 (stereo not given in full)	–	4.35% (inactive)
COC(=O)C1=C(c2ccccc2)C[C@@H]2CC[C@H]1N2C(=O)NCc1ccco1	–	10.9% (inactive)
C[C@@H]1C[C@@H]2O[C@H]2/C=C\C=C\C(=O)Cc2c(Cl)c(O)cc(O)c2C(=O)O1	8.2 µM (active)	–
COC1=C[C@@H]2[C@@H]3Cc4ccc(OC)c(O)c4[C@]2(CCN3C)CC1=O	–	8.69% (inactive)

Compound	Potency	activity, negative = less viability
COC1=CC=C2[C@H]3Cc4ccc(OC)c5c4[C@@]2(CCN3C)C1O5 (stereo not given in full)	–	10.5% (inactive)
CCCC(C)n1[nH]c(=O)c2c1NC(=O)CSC2c1ccc(OC)c(OC)c1 (stereo not given)	–	0.635% (inactive)
CCn1cc(CN2CCCC(C(=O)c3cccc(C(F)(F)F)c3)C2)cn1 (stereo not given)	–	-1.31% (inactive)
CC=C(C)C(=O)OC1CCN2CC=C(COC(=O)C(O)(C(C)OC)C(C)(C)O)C12 (stereo not given)	–	1.64% (inactive)
Cc1ccc(OC(=O)N(C)C[C@@H]2OCc3cnnn3CCCC(=O)N([C@H](C)CO)C[C@@H]2C)cc1	–	-0.987% (inactive)
COc1ccc2c3c1O[C@H]1C[C@@H](O)C=C[C@@]31CCN(C)C2	8.2 µM (active)	–
Cc1c(Oc2cc(NN3CCCCC3)c([N+](=O)[O-])cc2[N+](=O)[O-])cccc1[N+](=O)[O-]	–	11% (inactive)
C[C@]12CCC3C(CC[C@H]4C[C@@H](O)CC[C@]34C)C1CC[C@@H]2O (stereo not given in full)	–	-1.7% (inactive)
O=c1[nH]c(O)c(C=Nc2cc(F)cc(F)c2)c(=O)[nH]1	–	8.67% (inactive)
CCOP(=S)(OCC)C(O)CCCCCn1c(=O)c(F)cn(C2CCCO2)c1=O (stereo not given)	–	10.4% (inactive)
C[C@H]1CN([C@@H](C)CO)C(=O)CCCn2nncc2CO[C@H]1CN(C)C(=O)Oc1ccccc1	–	8.98% (inactive)
O=c1c2ccccc2nc(/C=C/c2ccc(F)cc2)n1-c1ccccc1O	23.1 µM (active)	–
CCCCCCCCCCCCn1ccc(=N)cc1	2.59 µM (active)	–
CC(=O)OC1C2(CC3N4C(=O)C5(CO)SSC4(CC31O)C(=O)N5C)OC(C)C(C)(C)C2=O (stereo not given)	0.651 µM (active)	–
O=[N+]([O-])c1ccc(Cl)c(Cl)c1	–	13.2% (inactive)
COc1ccc(NC(=O)N2Cc3ccccc3-n3nncc3C2)cc1	–	4.07% (inactive)
c1cc2c(c(NC3=NCCCS3)c1)CCCC2	–	-17.9% (inactive)
O=c1c2ccccc2nc(CBr)n1-c1ccc(Cl)cc1	–	-11% (inactive)
CCOc1cccc(=NC2CCCCC2)c2c(C)[nH]c(C)c12	20.6 µM (active)	–
CCOC(=O)[C@]12Cc3ccccc3[C@H]1N(C1CCCCC1)C(=O)c1cc(OC)ccc12	5.8 µM (active)	–
COc1ccc(C2C=C(C)Oc3c2c(=O)oc2ccccc32)cc1OC (stereo not given)	–	-15.3% (inactive)
COC(=O)C1=C(c2ccc(F)cc2F)C[C@@H]2CC[C@H]1N2C(=O)NC1CC1	–	7.87% (inactive)
COc1cc(C(=O)N2Cc3ccc(Br)cc3-n3nncc3C2)cc(OC)c1OC	–	28.4% (inactive)
CC1CCCN1CCC(C(N)=O)(c1ccccc1)c1ccccc1 (stereo not given)	–	-2.83% (inactive)
COc1ccc(-c2nn(CCC#N)cc2C(=O)Nc2ccc(C(C)=O)cc2)cc1	–	-9.46% (inactive)
O=c1c2ccccc2nc(/C=C/c2ccco2)n1-c1ccccc1O	–	-24.6% (inactive)
Oc1cc2c(cc1CN1CCN(c3ccccc3)CC1)OCO2	–	8.84% (inactive)

Compound	Potency	activity, negative = less viability
COC(=O)CN(CCCl)P1(=O)OCCCN1CCCl (stereo not given)	–	23% (inactive)
O=c1c2ccccc2[nH]c(=S)n1-c1cccc(Cl)c1	–	-1.3% (inactive)
COC(=O)C[C@H]1CC[C@H]2NC[C@@H](O)COC[C@@H]2O1	–	17.8% (inactive)
COC(=O)C1=C(c2ccc(OCc3ccccc3)cc2)C[C@@H]2CC[C@H]1N2C(=O)NCc1ccc(Cl)cc1	–	7.67% (inactive)
CC1=CC(=Cc2sc3ccccc3[n+]2C)C=C(C)O1	8.2 µM (active)	–
CCOC(=O)[C@]12Cc3cc(OC)ccc3[C@H]1N(C(C)C)C(=O)c1ccccc12	11.6 µM (active)	–
C[C@H]1CN([C@@H](C)CO)C(=O)CCCn2nncc2CO[C@H]1CN(C)C(=O)Oc1cccc2ccccc12	–	4.3% (inactive)
COC1C(O)C(C)OC(OC2CCC3(C=O)C(CCC4C3CCC3(C)C(C5=CC(=O)OC5)CCC43O)C2)C1O (stereo not given)	0.206 µM (active)	–
CC1([N+](=O)[O-])COP(=O)(Nc2ccc(F)cc2)OC1 (stereo not given)	–	6.83% (inactive)
COc1ccccc1OC(=O)c1ccc(C)c(S(=O)(=O)N2CCOCC2)c1	–	-2.07% (inactive)
O=c1[nH]c(CN2CC=C(c3ccccc3)CC2)nc2scc(-c3cccs3)c12	–	-0.0739% (inactive)
CCN(N=Nc1nonc1OC)c1nonc1OC	–	-0.973% (inactive)
O=P(OC1=CCCCC1)(c1ccccc1)c1ccccc1	–	0.74% (inactive)
COc1ccc2c(c1O)-c1cccc3c1[C@@H](C2)N(C)CC3	–	0.405% (inactive)
CCC1(C)CC(CCNCc2ccc(N(C)C)cc2)(c2ccc(F)cc2)CCO1 (stereo not given)	–	-21.8% (inactive)
Cc1cc(-c2ccc(N)c(C)c2)ccc1N	–	-1.84% (inactive)
CCc1cccc2c(C#N)cn(CC(=O)N3CCOCC3)c12	–	-2.69% (inactive)
c1ccc(C(CN2CCCCC2)c2ccccc2)cc1	–	2.28% (inactive)
c1ccc(N2Cc3ccccc3-n3nncc3C2)nc1	–	-3.61% (inactive)
CCOC(=O)C1CN(C)CCC1=O (stereo not given)	–	5.26% (inactive)
CC(=O)NCC1=C(c2ccc3ccccc3c2)C[C@@H]2CC[C@H]1N2Cc1ccco1	–	-6.62% (inactive)
CCOC(=O)CNC(=O)N1Cc2cc(N3CCCCC3)ccc2-n2nncc2C1	–	13% (inactive)
O=[N+]([O-])c1ccc(C2C3C(c4ccccc4)=NC4(CCCCC4)N32)cc1 (stereo not given)	–	1.87% (inactive)
COc1ccc(CCn2c(O)c(C=NC3CC3)c(=O)[nH]c2=O)cc1OC	–	0.249% (inactive)
Cc1ccc(Cn2nnnc2CN2CCC(n3nnc4ccccc43)CC2)cc1	–	-22.7% (inactive)
Cc1ncoc1C(=O)NCC1=C(c2cccc3ccccc23)C[C@@H]2CC[C@H]1N2Cc1ccco1	–	-7.65% (inactive)
